Several values for one entry are separate records, joined by “and”; a condition that tells them apart may be missing. Identical values can stand only once. A structure can be active in one record and inactive in another. Activity calls are given as the source filed them. The calls were made as follows: active = hit-call score of the fitted dose curve at least 0.9, where 1 is the maximum; inactive = score below 0.9.
Experiments:
[1] = read-out: Matrix Metallopeptidase 1 (MMP1), MMP1 (gene 4312); assay: BSK_hDFCGF_MMP1: BioMAP Diversity Plus: hDFCGF Assay for Matrix Metallopeptidase 1 (MMP1) Biomarker Activity (AID 2283064); conditions: primary human foreskin fibroblasts; actives raise or lower the signal
Summary of the method: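 ELISA read-out of MMP1 from human foreskin fibroblasts (primary skin cells), 24 h post-dose. Gain or loss of signal was fitted bidirectionally versus DMSO negative control; cytotoxicity was checked by SRB in parallel cultures.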

[2] = read-out: Vascular cell adhesion molecule 1 (VCAM1), VCAM1 (gene 7412); assay: BSK_hDFCGF_VCAM1: BioMAP Diversity Plus: hDFCGF Assay for Vascular cell adhesion molecule 1 (VCAM1) Biomarker Activity (AID 2283065); conditions: primary human foreskin fibroblasts; actives raise or lower the signal;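 as to AC50: VCAM-1 protein level quantified by ELISA after 24 h chemical exposure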
Summary of the method: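 Human foreskin fibroblast primary cells dosed with chemical, VCAM-1 measured by ELISA at 24 h. Bidirectional curve fitting relative to DMSO as negative control/baseline.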

[3] = read-out: Intercellular Adhesion Molecule 1 (ICAM1), ICAM1 (gene 3383); assay: BSK_KF3CT_ICAM1: BioMAP Diversity Plus: KF3CT Assay for Intercellular Adhesion Molecule 1 (ICAM1) Biomarker Activity (AID 2283067); conditions: primary human keratinocytes with fibroblasts; actives raise or lower the signal
Summary of the method: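 Human keratinocyte–foreskin fibroblast co-culture was treated for 24 h. Cell-surface ICAM-1 was quantified by ELISA, fitted bidirectionally relative to DMSO. Cytotoxicity was checked in parallel cultures by SRB total-protein staining.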

[4] = read-out: Interferon-gamma inducible Protein 10 (IP10), CXCL10 (gene 3627); assay: BSK_KF3CT_IP10: BioMAP Diversity Plus: KF3CT Assay for Interferon-gamma inducible Protein 10 (IP10) Biomarker Activity (AID 2283068); conditions: primary human keratinocytes with fibroblasts; actives raise or lower the signal
Summary of the method: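 Signal is secreted/surface IP-10 by ELISA in a human primary skin co-culture of keratinocytes and foreskin fibroblasts, taken 24 h post-dosing; DMSO served as negative control.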

[5] = BSK_KF3CT_SRB: Viability Assessment in the BioMAP Diversity Plus: KF3CT Assay (AID 2283069); conditions: primary human keratinocytes with fibroblasts
Summary of the method: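 SRB read-out at 560 nm (0.1% stain, TCA-fixed cells) gauges overt cytotoxicity in a human skin keratinocyte–fibroblast co-culture 24 h post-dosing. Signal change was fitted bidirectionally relative to DMSO control.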

[6] = read-out: Interleukin-1 alpha (IL1a), IL1A (gene 3552); assay: BSK_KF3CT_IL1a: BioMAP Diversity Plus: KF3CT Assay for Interleukin-1 alpha (IL1a) Biomarker Activity (AID 2283070); conditions: primary human keratinocytes with fibroblasts; actives raise or lower the signal
Summary of the method: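 Primary skin co-culture (keratinocytes, foreskin fibroblasts), 24 h exposure; ELISA for IL-1a; bidirectional curve fit vs DMSO.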

[7] = read-out: TIMP metallopeptidase inhibitor 2 (TIMP2), TIMP2 (gene 7077); assay: BSK_KF3CT_TIMP2: BioMAP Diversity Plus: KF3CT Assay for TIMP metallopeptidase inhibitor 2 (TIMP2) Biomarker Activity (AID 2283071); conditions: primary human keratinocytes with fibroblasts; actives raise or lower the signal
Summary of the method: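 TIMP-2 measured by ELISA at 24 h in human keratinocyte/fibroblast primary co-cultures exposed to chemicals. Both increases and decreases were fitted against DMSO. Parallel cultures were stained with SRB for total protein as an overt-cytotoxicity check.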

[8] = read-out: Transforming growth factor beta 1 (TGFb1), TGFB1 (gene 7040); assay: BSK_KF3CT_TGFb1: BioMAP Diversity Plus: KF3CT Assay for Transforming growth factor beta 1 (TGFb1) Biomarker Activity (AID 2283072); conditions: primary human keratinocytes with fibroblasts; actives raise or lower the signal
Summary of the method: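 ELISA quantifies TGF-b1 at 24 h post-dose in a primary human skin co-culture of keratinocytes and fibroblasts, with gain or loss judged against DMSO. Parallel SRB total-protein staining flags overt cytotoxicity.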

[9] = read-out: C-C motif chemokine 2 (Homo sapiens) (UniProt P13500); assay: BSK_KF3CT_MCP1: BioMAP Diversity Plus: KF3CT Assay for Monocyte Chemoattractant Protein 1 (MCP1/CCL2) Biomarker Activity (AID 2283073); conditions: primary human keratinocytes with fibroblasts; actives raise or lower the signal
Summary of the method: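 Human keratinocyte–foreskin fibroblast co-culture; MCP-1 measured by ELISA 24 h after dosing. Bidirectional fit vs DMSO; cytotoxicity tracked by SRB total protein in parallel cultures.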

[10] = read-out: Matrix Metallopeptidase 9 (MMP9), MMP9 (gene 4318); assay: BSK_KF3CT_MMP9: BioMAP Diversity Plus: KF3CT Assay for Matrix Metallopeptidase 9 (MMP9) Biomarker Activity (AID 2283074); conditions: primary human keratinocytes with fibroblasts; actives raise or lower the signal;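 as to AC50: MMP9 protein level quantified by ELISA in the co-culture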
Summary of the method: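 ELISA read-out of MMP-9 at 24 h post-dosing in a co-culture of human skin keratinocytes and foreskin fibroblasts. Gain or loss of signal was fitted in both directions against DMSO.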

[11] = read-out: urokinase plasminogen activator (uPA), PLAU (gene 5328); assay: BSK_KF3CT_uPA: BioMAP Diversity Plus: KF3CT Assay for urokinase plasminogen activator (uPA) Biomarker Activity (AID 2283075); conditions: primary human keratinocytes with fibroblasts; actives raise or lower the signal
Summary of the method: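 Skin co-culture (keratinocytes + foreskin fibroblasts), human primary; 24 h post-dose; uPA by ELISA; gain/loss fit vs DMSO baseline.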

CD40, CD40 (gene 958) = assay: BSK_LPS_CD40: BioMAP Diversity Plus: LPS Assay for CD40 Biomarker Activity (AID 2283076); conditions: primary human HUVEC with PBMC; actives raise or lower the signal
Summary of the method: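 HUVEC plus PBMC co-culture stimulated with LPS; CD40 quantified by ELISA 24 h after compound dosing. Fitting was bidirectional relative to DMSO. SRB staining of parallel cultures flagged overt cytotoxicity.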

[12] = read-out: E-selectin (Homo sapiens) (UniProt P16581); assay: BSK_LPS_Eselectin: BioMAP Diversity Plus: LPS Assay for Eselectin Biomarker Activity (AID 2283077); conditions: primary human HUVEC with PBMC; actives raise or lower the signal
Summary of the method: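 Human umbilical vein endothelial cells co-cultured with PBMC under LPS stimulation; cell-surface E-selectin measured by ELISA 24 h after dosing. Change in either direction versus DMSO, with SRB total-protein staining in parallel cultures for cytotoxicity.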

[13] = read-out: Interleukin-8 (IL8), CXCL8 (gene 3576); assay: BSK_LPS_IL8: BioMAP Diversity Plus: LPS Assay for Interleukin-8 (IL8) Biomarker Activity (AID 2283078); conditions: primary human HUVEC with PBMC; actives raise or lower the signal
Summary of the method: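 Human umbilical vein endothelial cells co-cultured with PBMC, LPS-stimulated, exposed to compound for 24 h. IL-8 quantified by ELISA; fitted in both directions against DMSO, with SRB total-protein staining of parallel cultures for cytotoxicity.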

[14] = BSK_LPS_SRB: Viability Assessment in the BioMAP Diversity Plus: LPS Assay (AID 2283079); conditions: primary human HUVEC with PBMC;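 also: total protein by sulforhodamine B absorbance as a cytotoxicity measure; measured one day after compound addition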
Summary of the method: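 Co-culture of human umbilical vein endothelial cells and PBMC, read 24 h after dosing. Total protein by 0.1% SRB staining after 10% TCA fixation, absorbance at 560 nm; bidirectional fit against DMSO.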

[15] = read-out: Interleukin-1 alpha (IL1a), IL1A (gene 3552); assay: BSK_LPS_IL1a: BioMAP Diversity Plus: LPS Assay for Interleukin-1 alpha (IL1a) Biomarker Activity (AID 2283080); conditions: primary human HUVEC with PBMC; actives raise or lower the signal
Summary of the method: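 Human umbilical vein endothelial cells co-cultured with PBMC and stimulated with LPS; IL-1a measured by ELISA 24 h after dosing. Bidirectional fitting against DMSO; cytotoxicity checked by SRB staining in parallel cultures.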

[16] = read-out: Monocyte Chemoattractant Protein-1 (MCP1), CCL2 (gene 6347); assay: BSK_LPS_MCP1: BioMAP Diversity Plus: LPS Assay for Monocyte Chemoattractant Protein-1 (MCP1) Biomarker Activity (AID 2283081); conditions: primary human HUVEC with PBMC; actives raise or lower the signal;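 as to AC50: secreted MCP-1 protein quantified by ELISA in culture supernatant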
Summary of the method: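 Human umbilical vein endothelial cells co-cultured with PBMC, LPS-stimulated; secreted MCP-1 measured by ELISA 24 h after compound addition. Bidirectional curve fitting against DMSO baseline; SRB total-protein staining in parallel cultures for cytotoxicity.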

[17] = BSK_LPS_PGE2: BioMAP Diversity Plus: LPS Assay for Prostaglandin E2 (PGE2) Biomarker Activity (AID 2283082); conditions: primary human HUVEC with PBMC; actives raise or lower the signal;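 as to AC50: secreted prostaglandin E2 measured by ELISA in LPS-stimulated co-culture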
Summary of the method: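 PGE2 release measured by ELISA in an LPS-activated co-culture of human umbilical vein endothelial cells and peripheral blood mononuclear cells, read at 24 h post-dosing. DMSO served as baseline for bidirectional curve fitting.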

[18] = read-out: Macrophage colony-stimulating factor (MCSF), CSF1 (gene 1435); assay: BSK_LPS_MCSF: BioMAP Diversity Plus: LPS Assay for Macrophage colony-stimulating factor (MCSF) Biomarker Activity (AID 2283083); conditions: primary human HUVEC with PBMC; actives raise or lower the signal
Summary of the method: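 HUVEC–PBMC co-culture, M-CSF measured by ELISA 24 h after chemical dosing. Fitted in both directions relative to DMSO as negative control; overt cytotoxicity assessed by SRB total-protein staining in parallel cultures.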

[19] = read-out: Plasminogen activator inhibitor-1 (PAI1), SERPINE1 (gene 5054); assay: BSK_hDFCGF_PAI1: BioMAP Diversity Plus: hDFCGF Assay for Plasminogen activator inhibitor-1 (PAI1) Biomarker Activity (AID 2283066); conditions: primary human foreskin fibroblasts; actives raise or lower the signal
Summary of the method: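 PAI-1 levels in human dermal foreskin fibroblasts were quantified by ELISA 24 h after dosing, with gain or loss analysed against DMSO. Overt cytotoxicity was checked by sulforhodamine B total-protein staining in parallel cultures.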

Measured: AC50

Sequence of E-selectin (Homo sapiens) (P16581 whole entry, looked up): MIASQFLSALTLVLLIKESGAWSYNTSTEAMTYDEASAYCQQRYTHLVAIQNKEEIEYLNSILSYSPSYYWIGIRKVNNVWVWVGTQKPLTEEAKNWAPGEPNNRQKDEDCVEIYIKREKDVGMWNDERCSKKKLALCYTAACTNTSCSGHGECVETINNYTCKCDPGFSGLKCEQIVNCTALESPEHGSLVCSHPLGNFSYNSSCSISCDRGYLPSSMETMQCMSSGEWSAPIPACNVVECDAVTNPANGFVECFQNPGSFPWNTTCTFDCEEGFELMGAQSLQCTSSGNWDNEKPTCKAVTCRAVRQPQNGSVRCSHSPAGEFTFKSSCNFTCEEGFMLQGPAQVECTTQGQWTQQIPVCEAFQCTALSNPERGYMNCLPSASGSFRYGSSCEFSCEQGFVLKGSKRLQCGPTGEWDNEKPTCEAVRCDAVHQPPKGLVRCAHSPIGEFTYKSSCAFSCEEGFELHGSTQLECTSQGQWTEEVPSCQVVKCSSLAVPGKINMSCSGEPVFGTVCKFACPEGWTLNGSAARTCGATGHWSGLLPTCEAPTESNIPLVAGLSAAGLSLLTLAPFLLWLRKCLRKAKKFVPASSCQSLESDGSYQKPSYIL

C=CC(=O)OCC(CC)(COC(=O)C=C)COC(=O)C=C
inactive: [13] | [17]
active: [1] 3.85 µM | [2] 1.07 µM | [3] 2.16 µM | [4] 3.17 µM | [5] 3.15 µM | [6] 2.16 µM | [7] 5.38 µM | [8] 2.37 µM | [9] 2.35 µM | [10] 2.34 µM | [11] 3.11 µM | CD40, CD40 (gene 958) 1.35 µM | [12] 2.93 µM | [14] 2.43 µM | [15] 1.46 µM | [16] 3.29 µM | [18] 1.91 µM

OCC1CO1 (centres undefined)
not listed: [5]
inactive: all other assays above

CCOP(=S)(Oc1ccc([N+](=O)[O-])cc1)c1ccccc1 (centres undefined)
active: [2] 7.62 µM | [19] 3.35 µM | [18] 13.7 µM
inactive: all other assays above

Cc1ccc([N+](=O)[O-])cc1C
inactive: all assays above

OCC(F)(F)OC(F)(F)C(F)(F)OC(F)(F)C(F)(F)OC(F)(F)CO
inactive: [19] | [3] | [4] | [6] | [7] | [9] | [10] | [11] | CD40, CD40 (gene 958) | [12] | [13] | [14] | [15] | [16] | [17] | [18]
active: [1] 10.5 µM and 8.39 µM | [2] 13.4 µM and 8.26 µM | CD40, CD40 (gene 958) 7.62 µM | [14] 30 µM

CC(Cc1ccc(OCC(=O)O)cc1)NCC(O)c1csc(C(F)(F)F)n1 (centres undefined)
not listed: [19]
inactive: all other assays above

[N-]=[N+]=[N-]
not listed: [3]
inactive: all other assays above

ClC1=C(Cl)C2(Cl)C3C(Cl)C(Cl)CC3C1(Cl)C2(Cl)Cl (centres undefined)
active: [1] 10.1 µM | [2] 5.47 µM | [19] 10.3 µM | [3] 31.9 µM | [4] 16.1 µM | [5] 28.2 µM | [6] 20 µM | [7] 26.8 µM | [8] 20 µM | [10] 13.3 µM | [11] 27.9 µM | CD40, CD40 (gene 958) 14.9 µM | [12] 30.4 µM | [13] 34 µM | [14] 29.9 µM | [15] 26 µM | [16] 33.2 µM | [18] 27.9 µM
inactive: [9] | [17]

CCCCN(CCCC)SN(C)C(=O)Oc1cccc2c1OC(C)(C)C2
inactive: [3] | [4] | [5] | [6] | [7] | [8] | [9] | [11] | [17]
active: [1] 12.4 µM | [2] 5.54 µM | [19] 8.57 µM | [10] 13.8 µM | CD40, CD40 (gene 958) 20 µM | [12] 30.8 µM | [13] 30.9 µM | [14] 28.4 µM | [15] 29.8 µM | [16] 30.9 µM | [18] 30.9 µM

CCOP(=S)(OCC)SCSCC
not listed: [3]
inactive: all other assays above

OCC(F)(F)OC(F)(F)C(F)(F)OC(F)(F)C(F)(F)OC(F)(F)F
inactive: [1] | [2] | [19] | CD40, CD40 (gene 958) | [12] | [14] | [15] | [16] | [18]
active: [2] 19.3 µM | [4] 53.8 µM and 53.2 µM | [6] 41.4 µM and 44.4 µM | [7] 51.7 µM and 45 µM | [9] 49.3 µM and 22.2 µM | [10] 54.1 µM and 51.6 µM | [11] 45.7 µM and 45.1 µM | CD40, CD40 (gene 958) 41 µM | [13] 47.4 µM and 51.8 µM | [15] 55.1 µM | [16] 52.2 µM | [17] 30 µM and 46.8 µM

CSC(C)(C)C=NO
not listed: [5]
inactive: all other assays above

CCOS(=O)(=O)OCC
not listed: [3]
inactive: all other assays above
